Screening results: PubChem BioAssay, National Center for Advancing Translational Sciences (NCATS)
JMJD2A Tudor inh: inhibitors of human JMJD2A Tudor domain. AlphaScreen JMJD2A-Tudor / H3K4me3 peptide binding. Potency, µM (doses to about 114 µM), for inactives: top-dose activity change, negative = inhibition, hits mostly inhibitors. 390,000 compounds, 4.4% hits. AID 504339; also: % is scaled to controls: 0 for no effect and ±100 for the full control effect; nearly all actives have a fitted effect of over 50% in size
G9a block: inhibitors of human histone lysine methyltransferase G9a; Q96KQ7; G9a H3K9 monomethylation, AlphaScreen, 2 h; Potency, µM (series often up to 102 µM), inactives show top-dose activity, negative = inhibition, usual class: inhibitors; 350,000 compounds, 8.8% hits; AID 504332; also: % is scaled to controls: 0 for no effect and ±100 for the full control effect; nearly all actives have a fitted effect of over 75% in size
Target sequence (Q96KQ7 913-1193 limits assumed): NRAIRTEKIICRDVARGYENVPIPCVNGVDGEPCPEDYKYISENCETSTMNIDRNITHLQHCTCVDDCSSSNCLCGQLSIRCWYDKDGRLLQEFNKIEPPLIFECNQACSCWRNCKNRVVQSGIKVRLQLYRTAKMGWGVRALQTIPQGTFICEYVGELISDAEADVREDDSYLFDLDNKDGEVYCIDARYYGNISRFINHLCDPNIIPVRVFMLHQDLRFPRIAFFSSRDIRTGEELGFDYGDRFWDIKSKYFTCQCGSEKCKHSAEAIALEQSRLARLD
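Using a bead-based AlphaScreen, monomethylated H3K9 product from 2 h room-temperature reactions (G9a 20 nM, peptide 500 nM, SAM 20 uM) was detected with 0.5 ug/mL rabbit anti-H3K9me1 antibody.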
Sfp PPTase inh: Sfp phosphopantetheinyl transferase inhibition; Biochemical Sfp PPTase activity, qHTS; Potency, µM, without a hit: largest response in the series, negative = inhibition, most hits filed as inhibitors; 310,000 compounds, 3.5% hits; AID 1490;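 also: the enzyme is Sfp with the accession as filed and its product quenches rhodamine fluorescence; 0% = enzyme reaction without inhibitor and -100% = no enzyme wells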
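Step 1, compound plus 15 nM Sfp-PPTase, 15 min, room temperature. Step 2, add rhodamine-CoA (5 uM) and BHQ-2-YbbR (12.5 uM). Step 3, read 525/598 nm fluorescence at 0 and 30 min.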
BAZ2B inh: BAZ2B (human) inhibition; AlphaScreen BAZ2B-H3K14Ac peptide displacement; Potency, µM (highest dose often 114 µM), without a hit: at the top dose activity change, negative = inhibition, actives largely listed as inhibitors; 360,000 compounds, 4.4% hits; also: % is scaled to controls: 0 for no effect and ±100 for the full control effect; nearly all actives have a fitted effect of over 60% in size
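AlphaScreen displacement: compounds (up to 110uM) incubated 30 min at room temperature with a preformed 50 nM BAZ2B/50 nM biotinylated H3K14Ac peptide complex in PBS pH 7.4 with Tween-20. Donor and acceptor beads at 10 ug/mL final added, 20 min light-protected before reading.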
PLK1 PBD inh: PLK1 (human) polo-box domain binding inhibition. Potency, µM, for inactives: max response, negative = inhibition, usual class: inhibitors. 360,000 compounds, 2.8% hits. P53350. AID 720504. Plk1 PBD binding of FITC phosphopeptide, fluorescence polarization; also: series mostly up to about 57 µM; % is scaled to controls: 0 for no effect and ±100 for the full control effect; nearly all actives have a fitted effect of over 65% in size
HP1b chromo inh: HP1-beta chromodomain-methylated histone interaction inhibition. AlphaScreen HP1-beta / biotin-H3K9me3 peptide binding. 390,000 compounds, 0.56% hits. P83916. Potency, µM (top dose mostly 114 µM), without a hit: top-dose activity change, negative = inhibition, usual class: inhibitors. AID 540317; also: nearly all actives have a fitted effect of over 70% in size
Target sequence (P83916 whole entry, looked up): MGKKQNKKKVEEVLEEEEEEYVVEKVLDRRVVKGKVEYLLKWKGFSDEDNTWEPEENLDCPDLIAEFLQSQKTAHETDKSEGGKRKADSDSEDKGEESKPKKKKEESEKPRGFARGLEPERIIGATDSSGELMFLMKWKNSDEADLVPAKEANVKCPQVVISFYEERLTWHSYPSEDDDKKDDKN
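Compound inhibition of the preformed complex between 50 nM HP1-beta and 50 nM biotinylated H3K9me3 peptide was read by AlphaScreen. Buffer was PBS pH 7.4 with 0.01% Tween-20. Incubations ran 30 min at room temperature, with 10 ug/mL donor/acceptor beads.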
* = called active by the depositor; ? = inconclusive; . = not tested or not shown; ! = not confirmed by another sample; [ ] = another dose, or the depositor's remark. Shown are actives, neighbours in structure and some others; about 12% of the full set was active somewhere. Calls follow the shape of the dose curve; as a rule, active = well fitted curve in the direction sought with a large enough effect; inconclusive = small, poorly fitted or top-dose-only effect, or another doubt; inactive = no such curve, though single readings can be large; an effect the other way counts as inactive or inconclusive. Potency is read from the fitted curve at half-maximal effect.

SMILES	JMJD2A Tudor inh	G9a block	Sfp PPTase inh	BAZ2B inh	PLK1 PBD inh	HP1b chromo inh
CC1(C(=O)NCc2ccccc2)CN(S(C)(=O)=O)CC(=O)N1CCc1ccc(O)cc1 (stereo not given)	.	.	.	.	1%	.
O=C(CN1C(=O)NC2(CCCc3ccccc32)C1=O)c1ccc(Br)cc1 (stereo not given)	-15%	-50%	.	5%	3%	6%
C[C@@H]1NC(=O)c2cc([N+](=O)[O-])cc(I)c2NCC[C@@H](C(N)=O)NC(=O)[C@H](CC(N)=O)NC1=O	-31%	22µM*	-1%	-33%	-8%	23%
CCOc1cc(N2CCOCC2)c(OCC)cc1NC(=O)CSc1ncccc1C(=O)O	-3%	.	.	.	-4%	14%
CC(C)(C)c1ccc(NC(=O)c2ccsc2)cc1	11%	24%	79µM*	0%	0%	35%
CC(C)c1ccc(NC(=O)CSc2nc3ccccc3nc2Cc2ccccc2)cc1	-17%	11%[59 µM]	.	6%	.	14%[57 µM]
CCn1c(C)cc(/C=C2/NC(=O)N(c3ccccc3)C2=O)c1C	?	.	-7%	?	21µM*	-9%
CC12CCC(C(=O)NNc3ccc([N+](=O)[O-])cc3)(CC1=O)C2(C)C (stereo not given)	-11%	8%[59 µM]	-26%	-3%	-17%	22%
CN(C)CCNc1nc(-c2ccco2)c2c(c1C#N)CC(C)(C)OC2	1%	8%	-1%	2%	-9%	37%
CCNC(=S)/N=C(/Nc1ccc(OC)cc1)Nc1nc(C)cc(C)n1	-6%	-44%	3.2µM*	8%	5%	25%
O=C(N/N=C/c1cc(Cl)ccc1O)c1cccnc1	45µM*	.	24%	7.9µM*	-3%	52%
CCOc1ccc(NCc2nnc(SCc3ccccc3Cl)n2-c2ccccc2)cc1	35µM*	?	15%	20µM*	-2%	-50%
CCOc1ccc(C(=O)NCC(c2ccc(Cl)cc2)N2CCCCC2)cc1 (stereo not given)	-18%	-1%[59 µM]	.	-19%	.	39%
CC1CCN(CC(O)COc2ccc(-c3ccccc3)cc2)CC1 (stereo not given)	-6%	?	7%	-7%	-10%	32%
O=C(CSc1nc2nn(-c3ccccc3)c(=O)c-2c2n1CCCCC2)Nc1cccc(F)c1	-28%	.	.	.	1%	17%
Cc1cccc(CN2CCC(CNC(=O)CCNC(=O)Cn3ccc4ccccc4c3=O)CC2)c1	-31%[57.1 µM]	-30%[59 µM]	2%	3%	?	?
COc1cc(OC)c(NS(=O)(=O)c2ccc3c(c2)NC(=O)CO3)cc1Cl	16µM*	27%	11%	-15%	6.7µM*	6%
O=C(Nc1ccnn1C1CCN(C(=O)c2cnsn2)CC1)c1cccc(F)c1	-3%	.	17%	-8%	-11%	18%
CC1(CC(=O)Nc2ccccc2)NC(=S)N(c2ccccc2)N1 (stereo not given)	5.6µM*	?	?	?	27µM*	-7%
CC(C)c1nc(N2CCN(C(=O)c3ccco3)CC2)c(C#N)c2c1COC(C)(C)C2	-21%	?	-4%	?	-12%	?
CCOC(=O)C1(CCc2ccccc2)CCN(C(=O)C2CCCO2)CC1 (stereo not given)	8%	5%	15%	1%	-2%	37%
COc1ccc(OC)c(S(=O)(=O)Nc2cccc(-c3ccc(N4CCCCCC4)nn3)c2)c1	-31%	21%	8%	-19%	-10%	2%[57 µM]
CCOC(=O)c1c(-c2ccccc2)csc1NC(=O)CCN1CCOCC1	2µM*	?	50µM*	50µM*	-2%	?
COc1ccc(OCC(=O)NCc2nc(-c3ccccc3)no2)cc1	-33%	.	.	.	30µM*	-15%[57 µM]
O=C(Nc1nc2nc(-c3ccccc3)cc(=O)n2[nH]1)c1ccc(F)cc1	-10%	15%[12.7 µM]	.	79µM*	.	30%
SMILES	JMJD2A Tudor inh	G9a block	Sfp PPTase inh	BAZ2B inh	PLK1 PBD inh	HP1b chromo inh
COc1ccc(-c2nc(SCC(=O)NCc3ccco3)c(-c3ccccc3)[nH]2)cc1OC	?	45µM*	?	?	-6%	-12%
COc1cc(OC)cc(C(=O)Nc2cccc(N3CCCC3)c2)c1	50µM*	3.5µM*	-6%	-38%	1%	-17%
N#Cc1cc(-c2ccccc2)nc(Oc2ccccc2)n1	88%	109%	-9%	87%	-5%	181%
O=c1c(-c2cc(-c3ccccc3)nc3c2COc2ccccc2-3)coc2ccc(Cl)cc12	-12%	4%[59 µM]	.	-23%	.	30%
CCc1ccc(OC(C)C(=O)Nc2c(C(=O)c3ccccc3)oc3ccccc23)cc1 (stereo not given)	58%	75%[59 µM]	.	18%	.	95%
Cc1cs/c(=N/C(=S)Nc2ccccc2)n1C	-2%	-1%[59 µM]	3%	-38%	-2%	6%
CCOCCOc1cc(NCc2ccccc2)c2ncn(C(C)C)c2c1	10µM*	.	.	.	1%	14µM*
Cc1nn(-c2ccccc2)c(N2CCCC2)c1/C=N/Nc1ccc(S(=O)(=O)Nc2ccccc2)cc1[N+](=O)[O-]	5µM*	?	3%	?	-8%	?
COc1cc(OC)cc(C(=O)Nc2ccc(-c3nc4cc(C(C)C)ccc4o3)cc2)c1	5%	0%[59 µM]	.	-1%	.	32%
COc1ccc(NC(=S)NNc2ccc([N+](=O)[O-])cc2S(=O)(=O)Nc2ccc(C)cc2C)cc1	32µM*	10µM*	40µM*	25µM*	27µM*	?
O=C(NCC(c1ccco1)S(=O)(=O)c1cccs1)c1c(F)cccc1F (stereo not given)	-7%	0%[59 µM]	.	-5%	.	-2%
COc1ccccc1N1CCN(Cc2c[nH]c3ccccc23)CC1	-26%	3%	16%	-17%	-3%	-11%
CN(C(=O)c1ccc(C#N)cc1)c1nnc(-c2ccccn2)s1	0%	-15%[59 µM]	1%	8%	-6%	102%
CC(C)NC(=O)Nc1cccc2c1O[C@H](CN(C)S(=O)(=O)c1ccc(F)cc1)[C@@H](C)CN([C@H](C)CO)C2=O	?	.	.	.	19µM*	5%
Cc1cccc(-n2c(-c3ccc(Br)o3)n[nH]c2=S)c1	79µM*	.	.	.	-14%	22%
O=C1CN(Cc2nc3cc(Cl)ccc3c(=O)[nH]2)CCN1	2.5µM*	?	3%	-17%	-25%	51%
COC(=O)[C@@]1(Cc2ccc(OC)cc2)[C@H]2c3cc(C(=O)N(C)C)[nH]c3C[C@H]2CN1C(=O)c1ccccc1	-30%	50µM*	-16%	56µM*	-2%	13%
COc1ccc(CN(C)C(C)C(=O)N(C)CC(=O)Nc2ccc(C)cc2)cc1F (stereo not given)	9%	-28%[12.7 µM]	.	7%	2%	39%
CN=c1scc(C)n1/N=C/c1ccc(O)cc1	-25%	?	-5%	?	-1%	-1%
Cc1cc(C(c2nnnn2Cc2ccccc2)N2CCOCC2)c(C)n1-c1ccc2c(c1)OCO2 (stereo not given)	?	40µM*	28µM*	?	1%	?
O=C(O)CCSc1nnc(SCC(=O)NC2CCS(=O)(=O)C2)s1 (stereo not given)	-11%	.	.	.	-14%	11%
